The results in this text go back to PubChem BioAssay (EPA / NIEHS).

Activity calls are given as the source filed them. How the source made its calls: active means hit-call score of the fitted dose curve at least 0.9, where 1 is the maximum; inactive means score below 0.9.

The nature of assay [1]: ATG_CMV_CIS: Attagene CIS-FACTORIAL HepG2 Assay for human CMV (Internal Marker) (AID 2282928).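 Further: endpoint acts as a background internal control marker rather than a target.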 The note with it: HepG2 CMV promoter reporter, transcription factor profiling; actives raise or lower the signal. The gist of the method:
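Reporter transcripts from transfected HepG2 cells are isolated after 24 h of chemical dosing, reverse-transcribed and amplified. Fragments labeled with 6-FAM are cut with HpaI and quantified by capillary electrophoresis; DMSO defines baseline.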

Assay [2] in a line: ATG_M_32_CIS: Attagene CIS-FACTORIAL HepG2 Assay for M32 Transcription Factor (Internal Marker) (AID 2282949).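 Further: background control marker of the multiplexed CIS panel rather than a real target.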 The note with it: HepG2 Attagene cis-factorial M32 reporter, mRNA; actives raise or lower the signal. The gist of the method:
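Transient MRTU transfection of HepG2; 24 h compound treatment; TriZol RNA, oligo(dT) RT, reporter PCR, 6-FAM primer extension, HpaI cut, CE. Gain/loss of signal vs DMSO.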

Assay [3] addresses Hepatocyte nuclear factor 6 (Homo sapiens) (UniProt Q9UBC0). The assay is described as follows: ATG_HNF6_CIS: Attagene CIS-FACTORIAL HepG2 Assay for human Hepatocyte Nuclear Factor 6 (HNF6) (AID 2282952). Particulars: HepG2 Attagene cis-factorial HNF6 reporter transcription; actives raise or lower the signal. The gist of the method: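 Activity values derive from bidirectional fitting against DMSO of reporter mRNA levels, measured by capillary electrophoresis of labelled RT-PCR products from HepG2 cells exposed 24 h.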

The target of assay [4] is Heat shock factor protein 1 (Homo sapiens) (UniProt Q00613). The assay is described as follows: ATG_HSE_CIS: Attagene CIS-FACTORIAL HepG2 Assay for human Heat Shock Transcription Factor 1 (HSE) (AID 2282953). The note with it: HepG2 HSE cis-reporter, Attagene RNA transcription; actives raise or lower the signal. An outline of the steps:
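HepG2 cells transiently transfected with multiple reporter transcription units under cis-regulatory promoter control, measuring endogenous transcription factor activity. After 24 h chemical exposure, reporter mRNA quantified by RT-PCR, fluorescent labelling, HpaI digestion and capillary electrophoresis; bidirectional fit versus DMSO.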

The nature of assay [5]: ATG_RORE_CIS: Attagene CIS-FACTORIAL HepG2 Assay for human RAR-related Orphan Receptor Element (RORE) (AID 2282959). Particulars: HepG2 Attagene cis-factorial RORE reporter, mRNA; actives raise or lower the signal. An outline of the steps: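 Transfect HepG2 with MRTUs; treat 24 h; extract RNA; RT with oligo(dT); PCR with reporter-specific primers; 6-FAM primer extension; HpaI digest 2 h at 37 C; capillary electrophoresis. Fit vs DMSO, bidirectional.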

For assay [6], the target named is Signal transducer and activator of transcription 3 (Homo sapiens) (UniProt P40763). Kind of assay: ATG_STAT3_CIS: Attagene CIS-FACTORIAL HepG2 Assay for human Signal Transducer and Activator of Transcription 3 (STAT3) (AID 2282963). The note with it: HepG2, Attagene cis-factorial STAT3 reporter transcription; actives raise or lower the signal. The gist of the method: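 Cis-factorial format: endogenous transcription factors in HepG2 drive transfected reporter units. After 24 h treatment, reporter RNA was reverse-transcribed, amplified, FAM-labelled and HpaI-digested before CE analysis; activity scored in both directions against DMSO.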
Chain of Signal transducer and activator of transcription 3 (Homo sapiens) (P40763 whole entry, looked up): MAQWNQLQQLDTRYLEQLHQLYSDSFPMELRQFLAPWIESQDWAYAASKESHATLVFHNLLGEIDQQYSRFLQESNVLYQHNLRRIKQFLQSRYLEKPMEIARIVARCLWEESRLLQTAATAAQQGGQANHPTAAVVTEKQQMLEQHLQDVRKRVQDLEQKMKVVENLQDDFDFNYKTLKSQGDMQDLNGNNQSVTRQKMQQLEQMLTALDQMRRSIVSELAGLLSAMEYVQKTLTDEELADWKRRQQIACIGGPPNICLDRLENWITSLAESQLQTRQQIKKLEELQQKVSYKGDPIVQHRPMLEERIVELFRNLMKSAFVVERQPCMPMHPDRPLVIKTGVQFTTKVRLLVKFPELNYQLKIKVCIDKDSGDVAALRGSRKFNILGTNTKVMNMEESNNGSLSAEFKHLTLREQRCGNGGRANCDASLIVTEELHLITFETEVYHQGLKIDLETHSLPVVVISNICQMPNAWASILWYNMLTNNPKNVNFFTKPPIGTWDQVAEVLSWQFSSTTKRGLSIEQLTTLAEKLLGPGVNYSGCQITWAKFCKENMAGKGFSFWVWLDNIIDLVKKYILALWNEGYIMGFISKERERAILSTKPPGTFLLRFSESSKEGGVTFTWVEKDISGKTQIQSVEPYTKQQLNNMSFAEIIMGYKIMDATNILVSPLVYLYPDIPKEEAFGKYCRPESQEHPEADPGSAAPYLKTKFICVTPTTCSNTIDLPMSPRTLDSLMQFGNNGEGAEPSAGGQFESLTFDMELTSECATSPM

Assay [7] can be described thus: ATG_TA_CIS: Attagene CIS-FACTORIAL HepG2 Assay for human TA Basal Promoter (AID 2282964). Particulars: HepG2 Attagene CIS-factorial TA basal promoter reporter; actives raise or lower the signal. An outline of the steps: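 HepG2 cells transiently transfected with multiplexed cis-promoter reporter units, dosed 24 h. Reporter mRNA measured by RT-PCR, 6-FAM labelling, HpaI digestion and capillary electrophoresis; bidirectional fit versus DMSO baseline, serving as background control.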

Assay [8] can be described thus: ATG_TCF_b_cat_CIS: Attagene CIS-FACTORIAL HepG2 Assay for human T-Cell-Factor with beta-catenin (TCF/b-cat) (AID 2282965). The note with it: HepG2 TCF/beta-catenin cis-reporter transcription, actives raise or lower the signal. An outline of the steps: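 Measured: reporter mRNA in HepG2 transiently transfected with cis-promoter reporter units, 24 h after chemical addition. Fitting was bidirectional, DMSO as negative control.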

Assay [9] in a line: ATG_TAL_CIS: Attagene CIS-FACTORIAL HepG2 Assay for human TAL Basal Promoter (AID 2282966).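 Further: background control endpoint measuring basal TAL promoter reporter mRNA not a specific factor.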 Particulars: HepG2 Attagene cis-factorial TAL promoter reporter; actives raise or lower the signal. An outline of the steps: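 Transiently transfected HepG2 (cis-regulated reporter units), 24 h treatment, mRNA read by fluorescent CE after RT-PCR; bidirectional fit, DMSO baseline.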
A short description of assay [10]: ATG_TGFb_CIS: Attagene CIS-FACTORIAL HepG2 Assay for human Transforming Growth Factor (TGF) (AID 2282967). Particulars: HepG2 Attagene CIS TGFb reporter, mRNA transcription; actives raise or lower the signal. An outline of the steps:
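HepG2 cells transiently transfected with cis-promoter-driven multiplexed reporter units; 24 h compound exposure. Reporter mRNA measured by RT-PCR, 6-FAM labeling, HpaI digestion and capillary electrophoresis; bidirectional fit versus DMSO baseline.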

Assay [11] can be described thus: ATG_VDRE_CIS: Attagene CIS-FACTORIAL HepG2 Assay for human Vitamin D Receptor Element (VDRE) (AID 2282968). The note with it: HepG2 VDRE cis-reporter transcription, actives raise or lower the signal. An outline of the steps: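 Measures endogenous factor activity through cis-element-driven reporter transcripts in transiently transfected HepG2. Cells are treated 24 h; reporter mRNA is quantified by RT-PCR and capillary electrophoresis; fitting is bidirectional.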

Assay [12] deals with X-box-binding protein 1 (Homo sapiens) (UniProt P17861). Kind of assay: ATG_Xbp1_CIS: Attagene CIS-FACTORIAL HepG2 Assay for human X-box Binding Protein 1 (XBP1) (AID 2282972). The note with it: HepG2 XBP1 cis-element reporter, Attagene multiplex; actives raise or lower the signal. The gist of the method:
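Changes in reporter transcript abundance, read by RT-PCR and capillary electrophoresis, reflect endogenous transcription factor activity. Transfected HepG2 cells received compound for 24 hours; DMSO defined baseline for bidirectional analysis.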

Assay [13] deals with Transcriptional activator Myb (Homo sapiens) (UniProt P10242). Kind of assay: ATG_Myb_CIS: Attagene CIS-FACTORIAL HepG2 Assay for human Myeloblastosis (Myb) Proto-Oncogene Transcription Factor (AID 2282986). Particulars: HepG2 Attagene CIS-FACTORIAL Myb reporter transcription; actives raise or lower the signal. An outline of the steps:
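Using HepG2 liver cells bearing transiently transfected cis-promoter reporter constructs, the assay measures induction or loss of reporter mRNA after 24 hours of dosing. Detection used fluorescently labeled RT-PCR products separated by capillary electrophoresis.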

The target in assay [14] is Nuclear respiratory factor 1 (Homo sapiens) (UniProt Q16656). The assay is described as follows: ATG_NRF1_CIS: Attagene CIS-FACTORIAL HepG2 Assay for human Nuclear Respiratory Factor 1 (NRF1) Orphan Gene (AID 2282987). The note with it: HepG2 NRF1 cis-element reporter, Attagene multiplex; actives raise or lower the signal. The gist of the method:
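Reporter mRNA induction or loss in HepG2 cells after 24 h dosing; cis-regulated reporter constructs report endogenous transcription-factor activity. Quantified by RT-PCR/capillary electrophoresis fluorescence, DMSO-referenced.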

The target in assay [15] is Myc proto-oncogene protein (Homo sapiens) (UniProt P01106). Kind of assay: ATG_Myc_CIS: Attagene CIS-FACTORIAL HepG2 Assay for human Myelocytomatosis (Myc) Proto-Oncogene Transcription Factor (AID 2282990). The note with it: HepG2, Attagene cis-reporter transcription factor activity; actives raise or lower the signal. The gist of the method: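 Cells of the HepG2 human liver line bear multiple cis-driven reporter transcription units. Reporter mRNA after 24 h exposure is reverse-transcribed, amplified, labelled and resolved by capillary electrophoresis, with gain- or loss-of-signal fitting relative to DMSO.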
Chain of Myc proto-oncogene protein (Homo sapiens) (P01106 whole entry, looked up): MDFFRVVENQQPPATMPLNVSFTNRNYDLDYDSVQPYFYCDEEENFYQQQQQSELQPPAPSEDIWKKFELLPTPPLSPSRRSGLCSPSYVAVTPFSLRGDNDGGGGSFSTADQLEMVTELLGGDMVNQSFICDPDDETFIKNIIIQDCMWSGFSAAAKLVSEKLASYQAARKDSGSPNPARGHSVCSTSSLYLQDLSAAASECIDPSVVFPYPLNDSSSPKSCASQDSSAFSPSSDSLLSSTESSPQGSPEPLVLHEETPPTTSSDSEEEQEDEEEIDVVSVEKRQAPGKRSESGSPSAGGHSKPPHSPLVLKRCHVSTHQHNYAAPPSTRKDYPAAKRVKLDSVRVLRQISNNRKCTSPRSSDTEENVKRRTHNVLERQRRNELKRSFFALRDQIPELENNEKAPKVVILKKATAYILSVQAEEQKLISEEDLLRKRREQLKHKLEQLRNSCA

Assay [16] is described as follows: ATG_NF_kB_CIS: Attagene CIS-FACTORIAL HepG2 Assay for human Nuclear Factor Kappa B (NF-kB) (AID 2282991). The note with it: HepG2 Attagene cis-factorial NF-kB reporter mRNA; actives raise or lower the signal. The gist of the method: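 DMSO served as negative control and baseline for bidirectional curve fitting. Transiently transfected HepG2 cells were dosed for 24 h, then reporter transcripts were measured by RT-PCR with capillary electrophoresis detection.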

Assay [17] in a line: ATG_NRF2_ARE_CIS: Attagene CIS-FACTORIAL HepG2 Assay for human Nuclear Factor Erythroid 2 Related Factor 2 (NFR2) response to Antioxidant Response Elements (ARE) (AID 2282992). Particulars: HepG2 Attagene ARE/NRF2 reporter, transcription factor activity; actives raise or lower the signal. The gist of the method: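 Using transiently transfected HepG2 cells exposed for 24 h, reporter mRNA levels were determined by RT-PCR with fluorescent primer extension and capillary electrophoresis, analysed for gain or loss of signal against DMSO.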

The nature of assay [18]: ATG_Oct_MLP_CIS: Attagene CIS-FACTORIAL HepG2 Assay for human Octamer-Binding Transcription Factor (Oct) (AID 2282993). Particulars: HepG2 Attagene cis-factorial Oct reporter, mRNA; actives raise or lower the signal. An outline of the steps:
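HepG2 cells transiently transfected with cis-promoter-driven multiplexed reporter transcription units, dosed for 24 h. Reporter mRNA quantified by RT-PCR, fluorescent labelling, HpaI digestion and capillary electrophoresis; bidirectional fits versus DMSO baseline.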

Assay [19] concerns the target Cellular tumor antigen p53 (Homo sapiens) (UniProt P04637). The assay is described as follows: ATG_p53_CIS: Attagene CIS-FACTORIAL HepG2 Assay for human p53 Transcription Factor (AID 2282994). The note with it: HepG2 p53 cis-element reporter, Attagene mRNA; actives raise or lower the signal. An outline of the steps: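 In HepG2 cells, reporter transcription units under cis-regulatory promoters were transiently introduced. Following 24 h treatment, RNA was processed to labelled, digested cDNA fragments read by capillary electrophoresis; fitting was bidirectional versus DMSO.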

The nature of assay [20]: ATG_ISRE_CIS: Attagene CIS-FACTORIAL HepG2 Assay for human Interferon Regulatory Factor 1 (IRF1) binding to an Interferon-Stimulated Response Element (ISRE) (AID 2282948). Particulars: HepG2 ISRE cis-reporter (Attagene), mRNA transcription readout; actives raise or lower the signal. An outline of the steps: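 Uses HepG2 liver cells transfected with cis-regulated reporters and measures mRNA 24 h post-dosing through RT-PCR, primer-extension labelling and capillary electrophoresis, with DMSO as negative control.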

Chain of X-box-binding protein 1 (Homo sapiens) (P17861 whole entry, looked up): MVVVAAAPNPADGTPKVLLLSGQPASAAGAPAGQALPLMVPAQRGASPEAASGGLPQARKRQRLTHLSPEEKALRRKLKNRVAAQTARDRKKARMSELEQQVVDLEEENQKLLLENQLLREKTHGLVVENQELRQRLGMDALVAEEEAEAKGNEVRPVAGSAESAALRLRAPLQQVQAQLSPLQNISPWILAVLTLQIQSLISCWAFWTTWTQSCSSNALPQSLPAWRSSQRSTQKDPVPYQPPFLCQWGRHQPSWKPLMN
Chain of Heat shock factor protein 1 (Homo sapiens) (Q00613 whole entry, looked up): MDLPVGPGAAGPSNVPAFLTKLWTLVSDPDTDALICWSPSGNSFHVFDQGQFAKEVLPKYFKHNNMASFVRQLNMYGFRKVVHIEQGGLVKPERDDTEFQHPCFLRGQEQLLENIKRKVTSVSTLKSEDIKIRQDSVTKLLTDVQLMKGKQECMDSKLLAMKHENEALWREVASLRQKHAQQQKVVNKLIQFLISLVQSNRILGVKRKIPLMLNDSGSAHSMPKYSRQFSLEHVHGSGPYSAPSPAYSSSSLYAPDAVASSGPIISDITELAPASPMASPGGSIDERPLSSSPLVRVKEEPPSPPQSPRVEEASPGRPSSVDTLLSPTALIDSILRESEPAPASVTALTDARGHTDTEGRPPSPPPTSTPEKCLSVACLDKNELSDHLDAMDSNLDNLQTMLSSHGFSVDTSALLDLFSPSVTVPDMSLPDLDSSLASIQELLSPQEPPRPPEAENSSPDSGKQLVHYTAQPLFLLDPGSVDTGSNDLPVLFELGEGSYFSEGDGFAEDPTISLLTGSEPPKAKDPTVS
Chain of Cellular tumor antigen p53 (Homo sapiens) (P04637 whole entry, looked up, the tested form may be a part): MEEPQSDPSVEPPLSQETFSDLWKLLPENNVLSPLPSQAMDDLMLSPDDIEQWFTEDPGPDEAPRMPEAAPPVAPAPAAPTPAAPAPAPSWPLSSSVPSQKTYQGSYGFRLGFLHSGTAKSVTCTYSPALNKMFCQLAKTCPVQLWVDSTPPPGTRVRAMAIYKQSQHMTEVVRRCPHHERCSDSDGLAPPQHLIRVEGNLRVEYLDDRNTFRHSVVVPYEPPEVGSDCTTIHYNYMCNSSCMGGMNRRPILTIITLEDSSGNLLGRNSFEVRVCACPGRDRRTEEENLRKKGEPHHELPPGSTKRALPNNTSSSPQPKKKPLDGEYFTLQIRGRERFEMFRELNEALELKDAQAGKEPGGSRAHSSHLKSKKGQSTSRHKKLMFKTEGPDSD
Chain of Transcriptional activator Myb (Homo sapiens) (P10242 whole entry, looked up): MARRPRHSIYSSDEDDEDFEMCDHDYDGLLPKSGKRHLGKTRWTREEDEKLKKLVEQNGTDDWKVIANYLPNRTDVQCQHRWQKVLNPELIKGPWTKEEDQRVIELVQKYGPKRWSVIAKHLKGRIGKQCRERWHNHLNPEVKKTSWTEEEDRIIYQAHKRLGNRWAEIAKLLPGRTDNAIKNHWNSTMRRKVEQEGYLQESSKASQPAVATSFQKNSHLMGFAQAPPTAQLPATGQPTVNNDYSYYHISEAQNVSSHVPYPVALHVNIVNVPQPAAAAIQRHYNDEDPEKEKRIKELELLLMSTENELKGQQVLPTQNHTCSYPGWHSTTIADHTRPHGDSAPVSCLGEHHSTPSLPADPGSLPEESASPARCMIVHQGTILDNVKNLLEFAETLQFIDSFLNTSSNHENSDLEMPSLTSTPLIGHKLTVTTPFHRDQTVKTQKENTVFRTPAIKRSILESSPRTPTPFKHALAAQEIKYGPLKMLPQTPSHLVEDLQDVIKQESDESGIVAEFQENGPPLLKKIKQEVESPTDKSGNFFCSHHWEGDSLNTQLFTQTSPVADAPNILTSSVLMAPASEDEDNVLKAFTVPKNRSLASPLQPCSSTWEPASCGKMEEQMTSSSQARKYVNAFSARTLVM
Chain of Hepatocyte nuclear factor 6 (Homo sapiens) (Q9UBC0 whole entry, looked up): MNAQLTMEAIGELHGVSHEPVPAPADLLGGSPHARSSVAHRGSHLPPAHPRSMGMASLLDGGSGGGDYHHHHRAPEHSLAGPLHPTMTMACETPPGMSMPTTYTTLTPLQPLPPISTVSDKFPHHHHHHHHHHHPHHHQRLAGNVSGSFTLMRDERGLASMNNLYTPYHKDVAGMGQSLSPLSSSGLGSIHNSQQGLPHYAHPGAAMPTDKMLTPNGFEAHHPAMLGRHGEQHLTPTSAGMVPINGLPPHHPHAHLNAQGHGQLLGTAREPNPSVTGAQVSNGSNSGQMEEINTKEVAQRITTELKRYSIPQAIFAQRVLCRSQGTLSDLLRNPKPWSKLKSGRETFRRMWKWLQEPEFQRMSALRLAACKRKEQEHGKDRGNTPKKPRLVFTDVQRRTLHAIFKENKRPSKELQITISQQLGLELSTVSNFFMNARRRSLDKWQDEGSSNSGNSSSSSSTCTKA
Chain of Nuclear respiratory factor 1 (Homo sapiens) (Q16656 whole entry, looked up): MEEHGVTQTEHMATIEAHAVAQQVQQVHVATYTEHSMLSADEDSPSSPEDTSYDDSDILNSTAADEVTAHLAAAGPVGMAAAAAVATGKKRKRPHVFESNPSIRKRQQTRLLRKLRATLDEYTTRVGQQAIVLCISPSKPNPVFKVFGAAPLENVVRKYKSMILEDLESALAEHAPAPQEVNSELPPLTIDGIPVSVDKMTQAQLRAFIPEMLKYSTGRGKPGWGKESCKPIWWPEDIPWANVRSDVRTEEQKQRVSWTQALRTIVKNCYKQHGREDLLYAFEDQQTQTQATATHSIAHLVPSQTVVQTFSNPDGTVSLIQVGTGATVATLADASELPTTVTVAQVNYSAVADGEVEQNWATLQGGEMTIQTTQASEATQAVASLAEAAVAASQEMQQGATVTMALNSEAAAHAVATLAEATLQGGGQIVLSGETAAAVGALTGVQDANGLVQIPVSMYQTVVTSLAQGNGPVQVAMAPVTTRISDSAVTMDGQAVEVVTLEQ

With `CCC(C)c1cc([N+](=O)[O-])cc([N+](=O)[O-])c1OC(=O)C=C(C)C` (stereo unspecified), the outcome in assay [1], in assay [2], in assay [3], in [5], in assay [9] and in assay [10] was inactive. The compound was called inactive in [13], in assay [14], in [15] and in assay [16]. In addition, the AC50 in assay [4] was 25.8 µM (active); in [6], 80.1 µM (active); in [7], 100 µM (active); in assay [8], 31.8 µM (active); in [11] it was 0.86 µM (active); in [12], 27.2 µM (active). Besides, the concentration at half-maximal activity (AC50) in [17] was 3.47 µM (active); in assay [18], 25.8 µM (active); in assay [19] it was 48.3 µM (active).

Consider `CCC(Br)(CC)C(=O)NC(N)=O`, for which the call in [1], in assay [20], in assay [2], in assay [3], in assay [4] and in assay [5] was inactive. Also, the outcome in [6], in assay [7], in [8], in assay [9], in [10] and in assay [11] was inactive. Moreover, the result in assay [12], in [13], in assay [14], in assay [15], in assay [16] and in [17] was inactive. The call in [18] and in assay [19] was inactive.

Turning to `COc1cc(OC)nc(Oc2cccc(Oc3nc(OC)cc(OC)n3)c2C(=O)O)n1`, the call in assay [1], in assay [20], in [2], in assay [3], in assay [4] and in [5] was inactive. In addition, the call in assay [7], in [8], in assay [9], in [10], in assay [11] and in [12] was inactive. In addition, the call in [13], in [14], in assay [15], in assay [16], in assay [17] and in assay [18] was inactive. For the same compound, the call in assay [19] was inactive.

In the case of `CCCCCc1cc(O)cc(O)c1`, the result in assay [1], in assay [2], in [3], in assay [4], in [8] and in assay [10] was inactive. Moreover, the outcome in [13], in assay [14], in [15], in assay [16] and in [19] was inactive. In addition, the AC50 in [5] is 50.4 µM (active); in assay [7], 149 µM (active); in [9] it was 100 µM (active); in [11], 16 µM (active); in assay [12], 51.7 µM (active); in assay [17], 43.5 µM (active). Further, the AC50 in assay [18] is 60.8 µM (active).

Broadly, the AC50 is the concentration giving half of the maximal activity seen.
